Screening results deposited in PubChem by several laboratories.
PGE2 EP2 inh = EP2 receptor (human) inhibition | C6 glioma cells expressing human EP2, cAMP TR-FRET; cells stimulated with saturating PGE2 | inhibition, % at 25 µM | 260,000 compounds, 0.52% hits | AID 1422;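 active means percent inhibition above 40 after rounding to a whole number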;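 further: rat C6 glioma host cells with rolipram phosphodiesterase inhibitor present; the protocol text gives 20 µM as final concentration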
S1P4 antagonist = human S1P4 receptor antagonism; S1P4-expressing cells, antagonist mode, reporter read-out; 220,000 compounds, 0.26% hits; inhibition, % at 4.98 µM; O95977; in the data active means inhibition above about 29%;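 further: 0% = wells stimulated with agonist and 100% = vehicle wells without agonist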
Target sequence (O95977 whole entry, looked up): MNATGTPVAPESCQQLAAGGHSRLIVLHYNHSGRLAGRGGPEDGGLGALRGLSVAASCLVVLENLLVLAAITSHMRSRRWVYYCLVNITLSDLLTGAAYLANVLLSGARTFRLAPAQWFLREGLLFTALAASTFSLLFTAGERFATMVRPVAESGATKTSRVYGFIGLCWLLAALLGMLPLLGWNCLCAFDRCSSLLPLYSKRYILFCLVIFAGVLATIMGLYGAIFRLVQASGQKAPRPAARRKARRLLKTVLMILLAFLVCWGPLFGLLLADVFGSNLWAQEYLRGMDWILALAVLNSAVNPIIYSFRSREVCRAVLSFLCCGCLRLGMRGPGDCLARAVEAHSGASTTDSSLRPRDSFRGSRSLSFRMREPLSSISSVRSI
S1P3 antagonist = S1P3 (human) receptor antagonism. AID 485. 170,000 compounds, 0.27% hits. Q99500. CHO S1P3 NFAT-BLA reporter, FRET fluorescence, antagonist mode. inhibition, % at 4.98 µM;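 active means inhibition above the plate cutoff, the mean inhibition of test wells on that plate plus 3 SD, cut at about 28% in these data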;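 further: cells challenged with S1P at its EC80 of 0.8 µM; blue over green emission ratio from cleaved BLA substrate after 4 h stimulation; 0% = S1P-stimulated wells and 100% = unstimulated DMSO-only wells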
S1P4 agonist = human S1P4 receptor agonism. O95977. S1P4-expressing cell line, agonist reporter assay. activation, % at 4.98 µM. 220,000 compounds, 0.35% hits. AID 1509; in the data active means activation above about 11%;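 further: 0% = DMSO vehicle and 100% = reference agonist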
EP2 mod = modulates human prostaglandin E2 receptor EP2 signaling | AID 940 | 260,000 compounds, 0.83% hits | induction, % at 25 µM | P43116 | EP2-expressing cells, cAMP HTRF FRET, PGE2 co-stimulation;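 active means compounds whose cAMP rise, as percent of the full-agonist control response, exceeds 60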;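 further: rat C6 glioma line stably carrying human EP2 under a CMV promoter; the protocol text gives 20 µM as final concentration; 100% = response of wells given 1 µM PGE2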
Numbers without * were called inactive; . = not tested or not shown; ! = not confirmed by another sample. Compounds with a hit are over-represented: about 1.9% of the library has one in this group of screens.

SMILES | PGE2 EP2 inh | S1P4 antagonist | S1P3 antagonist | S1P4 agonist | EP2 mod
Cc1oc(-c2ccccc2)nc1Cn1cccc1C1=NC(c2ccccc2)CO1 (centres undefined) | 10 | -12 | 6 | 2 | 23
CC(NC(=O)c1ccco1)c1nc2cccnc2n1C(C)C (centres undefined) | 12 | . | . | . | 5
Cc1cc(C)n(Cc2ccc(Cl)cc2Cl)c(=O)c1S(=O)(=O)c1ccccc1 | 10 | -7 | . | 2 | 62*
O=C(Nc1cccc2ccccc12)N1CCCN(c2c(Cl)cncc2Cl)CC1 | 41* | 2 | -3 | 0 | -61
O=C(c1cc(Cl)ccc1Cl)N1CCOCC1 | 1 | -5 | -38 | 1 | 5
CCOC(=O)c1c(C)nc2c(c1-c1cc(OC)ccc1OC)C(=O)c1ccccc1-2 | 9 | -5 | . | -1 | 55
O=C(CSc1nccc(=O)[nH]1)Nc1ccc(F)cc1 | 5 | . | . | . | 4
Cc1ccc(S(=O)(=O)N2CCC(C(=O)Nc3nnc(-c4ccco4)s3)CC2)cc1 | 46*! | -5 | 39 | -2 | -3
CSc1nc(Oc2ccc(Cl)cc2)c2sccc2n1 | 11 | -12 | . | -3 | 64*
CCC(NC(C)C)C(O)c1ccc(O)c(O)c1 (centres undefined) | 15 | -9 | -1 | 0 | 61*
Cc1ccc2c(c1)S/C(=C/c1ccc[n+](C)c1)N2CCO | 6 | -5 | -7 | 0 | 1
CC1=NN(C(=O)c2ccncc2)C(=O)[C@@H]1N=Nc1ccc2ccccc2c1 | 58* | . | . | . | -21
Cn1c(=S)n(/N=C/c2ccc3c(c2)OCO3)c2ccccc21 | 7 | -9 | -5 | 2 | 64*
COc1cccc(NC(=O)c2sc3cc(Cl)ccc3c2Cl)c1 | 14 | . | . | . | -3
CCOc1ccc2nc3sc(C(=O)Nc4nnc(CC)s4)c(N)c3cc2c1 | 13 | . | . | . | -54
CCOC(=O)c1c(NC(=O)c2nn(CC)cc2Br)c(C#N)cn1-c1ccccc1 | 2 | -16 | 59* | 2 | 16
O=Cc1ccc(OCc2cccc(C(F)(F)F)c2)cc1O | 6 | -2 | 7 | 1 | 63*
Cn1cc(/C=N/n2cnc3scc(-c4ccc(Cl)cc4)c3c2=O)c2ccccc21 | 7 | -1 | 56* | 1 | -3
CC(=O)O/N=C1\C(=O)N(Cc2ccc(C)cc2)c2ccccc21 | 2 | -9 | -4 | 0 | 63*
CN(C)CCSc1nc(-c2ccccc2)nc2c1COC(C)(C)C2 | 3 | -10 | . | 2 | 6
Cc1cccc2cc(C(c3nnnn3C3CCCCC3)N3CCc4ccccc43)c(=O)[nH]c12 (centres undefined) | 4 | . | . | . | 108*
O=C(Nc1nc2ccsc2c(=O)s1)c1ccco1 | 9 | -23 | -7 | 2 | 10
COc1ccc(C2CC(=O)C3=C(C2)NC(C)=C(C(=O)OC2CCCC2)C3c2ccc(C)o2)cc1OC (centres undefined) | 40* | . | . | . | -6
CC(=O)NC1(c2ccccc2F)CCN(Cc2nc3ccccc3n2C(C)C)CC1 | 2 | . | . | . | -46
C[N+](C)(C)[C@@H](C1=CCCC1=O)c1ccccc1 | 52* | . | . | . | 18
SMILES | PGE2 EP2 inh | S1P4 antagonist | S1P3 antagonist | S1P4 agonist | EP2 mod
O=S(=O)(/C(=C/c1ccc(C(F)(F)F)cc1)c1nc2ccccc2[nH]1)c1ccccc1 | 28 | 92* | 8 | -1 | -54
COc1cc2c(cc1OC)-c1cc(=Nc3c(C)cc(C)cc3C)n(C)c(=O)n1CC2 | 6 | . | . | . | 67*
CCCNC(=O)NS(=O)(=O)c1ccc(Cl)cc1 | 19 | -13 | -11 | 2 | 36
C=CCOC(=O)C1=C(C)OC(N)=C(C#N)C1c1cc2cc(CC)ccc2[nH]c1=O (centres undefined) | 14 | . | . | . | 21
COC(=O)c1ccc(C2C(C(=O)OC(C)C)=C(N)OC3=C2C(=O)CC(C)(C)C3)cc1 (centres undefined) | 3 | . | . | . | 65*
CCOC(=O)/C(C#N)=C\c1cn(C)c2ccccc12 | 7 | -5 | 7 | 0 | 20
CC(C)c1ccc2c(c1)CC[C@@H]1[C@](C)(CN)CCC[C@@]21C | 90* | . | . | . | -6
CC(=O)c1cccc(Nc2nc(-c3ccc(O)c(O)c3)cs2)c1 | 14 | . | . | . | -109
Cc1[nH]c2ccccc2c1Cc1nnc(SCC(N)=O)o1 | 6 | 1 | 82* | -1 | 11
CC(C)NCC(O)c1cc(O)cc(O)c1 (centres undefined) | 21 | . | . | . | 81*!
CCOC(=O)c1ccccc1NC(=O)CSc1nc2ccccc2o1 | 4 | -19 | -15 | 1 | 61*
Clc1ccc(-c2nc3ccccc3n2OCc2ccccc2)cc1 | 2 | -12 | . | 2 | 63*
C=CCN(CC=C)Cn1nc2c(C)cc3ccc(OC)cc3n2c1=O | 10 | . | . | . | -8
O=C(Nc1ccc2oc(-c3ccc(F)cc3Cl)nc2c1)c1cccnc1 | 5 | . | . | . | -57
O=C(O)c1cccc(N=Nc2c(S(=O)(=O)O)ccc3c2C(=O)c2ccccc2C3=O)c1O | 46* | . | . | . | -33
COc1ccccc1CN(Cc1cc2cc(C)ccc2[nH]c1=O)Cc1nnnn1C1CCCC1 | 6 | . | . | . | 65*
